“And” between values parts separate entries of the source, which are not always exact repeats. Identical values can stand only once. Records with an inconclusive call do not appear. Where a call stands in place of a potency, no number is given. Values without a mark were called inactive. The source made the active and inactive calls. The call rests on the fitted dose curve; in most records, active means well fitted inhibition curve with a large enough effect; inconclusive means small, poorly fitted or top-dose-only effect; inactive means flat fitted curve, though single readings scatter.
Legend:
JCK = experiment: qHTS profiling for inhibitors of Plasmodium falciparum proliferation (AID 504749); further: potency means the concentration at half of the fitted maximal effect; conditions: P. falciparum in erythrocytes, SYBR Green DNA, 72 h; series mostly up to 28.7 µM
Procedure, shortened: (§1)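 Infected RBCs, 0.3% parasitemia/2.5% Hct final; cpd 72 h, 37 C, 5% CO2; lysis buffer with saponin/triton/SYBR Green I, o/n RT dark; FI 485/535; norm. to artemisinin (0.29 uM) and DMSO.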

N140 = experiment: as above; conditions: P. falciparum in erythrocytes, SYBR Green DNA, 72 h; series mostly up to 28.7 µM
Procedure, shortened: as §1

P93_24 = experiment: as above; conditions: P. falciparum in erythrocytes, SYBR Green DNA, 72 h; series mostly up to 28.7 µM
Procedure, shortened: as §1

P94_40 = experiment: as above; conditions: P. falciparum in erythrocytes, SYBR Green DNA, 72 h; series mostly up to 28.7 µM
Procedure, shortened: as §1

PAD = experiment: as above; conditions: P. falciparum in erythrocytes, SYBR Green DNA, 72 h; series mostly up to 28.7 µM
Procedure, shortened: as §1

PC15 = experiment: as above; conditions: P. falciparum in erythrocytes, SYBR Green DNA, 72 h; series mostly up to 28.7 µM
Procedure, shortened: as §1

PC26 = experiment: as above; conditions: P. falciparum in erythrocytes, SYBR Green DNA, 72 h; series mostly up to 28.7 µM
Procedure, shortened: as §1

PC49 = experiment: as above; conditions: P. falciparum in erythrocytes, SYBR Green DNA, 72 h; series mostly up to 28.7 µM
Procedure, shortened: as §1

SC27B = experiment: as above; conditions: P. falciparum in erythrocytes, SYBR Green DNA, 72 h; series mostly up to 28.7 µM
Procedure, shortened: as §1

TAB109 = experiment: as above; conditions: P. falciparum in erythrocytes, SYBR Green DNA, 72 h; series mostly up to 28.7 µM
Procedure, shortened: as §1

TAB113 = experiment: as above; conditions: P. falciparum in erythrocytes, SYBR Green DNA, 72 h; series mostly up to 28.7 µM
Procedure, shortened: as §1

TAB165 = experiment: as above; conditions: P. falciparum in erythrocytes, SYBR Green DNA, 72 h; series mostly up to 28.7 µM
Procedure, shortened: as §1

W2 = experiment: as above; conditions: P. falciparum in erythrocytes, SYBR Green DNA, 72 h; series mostly up to 28.7 µM
Procedure, shortened: as §1

CRL-7250 = normal cell line; experiment: Cytotoxic Profiling of Annotated Libraries Using Quantitative High-Throughput Screening (AID 1296008); conditions: Five cell lines viability, CellTiter-Glo ATP luminescence, 48-72 h; max response: active compounds read low; further: potency means the concentration at half of the fitted maximal effect
Procedure, shortened: (§2)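 Cytotoxicity was measured as CellTiter-Glo ATP luminescence, read after 10 min at room temperature. Compound treatment of the cells lasted 48 or 72 hr at 37 degrees Celsius in a qHTS format.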

HEK293 = experiment: as above; conditions: Five cell lines viability, CellTiter-Glo ATP luminescence, 48-72 h; max response: active compounds read low
Procedure, shortened: as §2

HaCat [1] = experiment: as above; conditions: Five cell lines viability, CellTiter-Glo ATP luminescence, 48-72 h; max response: active compounds read low
Procedure, shortened: as §2

KB-3-1 = experiment: as above; conditions: Five cell lines viability, CellTiter-Glo ATP luminescence, 48-72 h; max response: active compounds read low
Procedure, shortened: as §2

NIH3T3 = experiment: as above; conditions: Five cell lines viability, CellTiter-Glo ATP luminescence, 48-72 h; max response: active compounds read low
Procedure, shortened: as §2

HACAT [2] = experiment: qHTS assay to identify novel small-molecules to repurpose for Merkel cell carcinoma treatment (AID 1296009); conditions: MCC and control cell lines, CellTiter-Glo viability, 72 h; at 44.8 µM (top of the series) unless noted
Procedure, shortened: (§3)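 72 hr, 37 degree celsius; NPC 8-pt / MIPE 11-pt dose response; compound pinned in DMSO; CellTiter-Glo, 10 min RT, luminescence; normalized to no-cell and DMSO controls.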

HEK293T = experiment: as above; conditions: MCC and control cell lines, CellTiter-Glo viability, 72 h; at 44.8 µM (top of the series) unless noted
Procedure, shortened: as §3
Further: nearly all actives have a fitted effect of over 60% in size.

In the case of `CC(O)(P(=O)(O)O)P(=O)(O)O`, the Potency (JCK) is reported as “inactive”, the Potency (N140) is reported as “inactive” and the Potency (P93_24) is reported as “inactive”. For the same molecule, the Potency (P94_40) was “inactive”, the Potency (PAD) was “inactive” and the Potency (PC15) was “inactive”. The Potency (PC26) was “inactive”, the Potency (PC49) was “inactive” and the Potency (SC27B) was “inactive”. The Potency (TAB109) was “inactive”, the Potency (TAB113) was “inactive” and the Potency (TAB165) was “inactive”. For the same molecule, the Potency (W2) was “inactive”, the max response (CRL-7250) was 0.923% and the outcome (HEK293) was “inactive”. The outcome (HaCat [1]) was “inactive”, the max response (KB-3-1) was 0.618% and the max response (NIH3T3) was 0.0838%. The outcome (HACAT [2]) was “inactive” and the outcome (HEK293T) was “inactive”.

With `OC[C@H]1O[C@H](O[C@]2(CCl)O[C@H](CCl)[C@@H](O)[C@@H]2O)[C@H](O)[C@@H](O)[C@H]1Cl` the outcome (CRL-7250) was “inactive”, the max response (HEK293) was -9.55% and the outcome (HEK293) was “inactive”. For the same molecule, the max response (HaCat [1]) was -7.79% and -6.26%, the max response (NIH3T3) was -17.4% and the outcome (NIH3T3) was “inactive”. The outcome (HEK293T) was “inactive”.

In the case of `Cc1ccc(Nc2c(F)cccc2Cl)c(CC(=O)O)c1`, the outcome (CRL-7250) is reported as “inactive”, the max response (HEK293) is reported as 2.42% and the outcome (HaCat [1]) is reported as “inactive”. For the same molecule, the max response (KB-3-1) was -12.9% and 2.03%, the max response (NIH3T3) was 2.46% and the outcome (HACAT [2]) was “inactive”.

With `O=c1[nH]c(=O)n([C@H]2CCCO2)cc1F` the max response (CRL-7250) was 4.85% and -6.48%, the max response (HEK293) was 1.04% and the outcome (HEK293) was “inactive”. The outcome (HaCat [1]) was “inactive”, the max response (NIH3T3) was -5.35% and the outcome (HACAT [2]) was “inactive”. For the same molecule, the outcome (HEK293T) was “inactive”.

For `CN1[C@@H]2CC[C@H]1CC(OC(=O)c1c[nH]c3ccccc13)C2` (stereo partly specified), the max response (CRL-7250) was -2.71%, the outcome (CRL-7250) was “inactive” and the max response (HEK293) was 4.73%. For the same molecule, the outcome (HEK293) was “inactive”, the max response (HaCat [1]) was 0.428% and the outcome (HaCat [1]) was “inactive”. The max response (KB-3-1) was -8.86% and -5.38%, the outcome (NIH3T3) was “inactive” and the outcome (HACAT [2]) was “inactive”. For the same molecule, the outcome (HEK293T) was “inactive”.

With `CCCCC(=O)O[C@]1(C(=O)CO)CC[C@H]2[C@@H]3CCC4=CC(=O)CC[C@]4(C)[C@H]3[C@@H](O)C[C@@]21C` the outcome (CRL-7250) was “inactive”, the max response (HEK293) was 3.34% and the outcome (HaCat [1]) was “inactive”. The max response (KB-3-1) was -2.52%, the max response (NIH3T3) was 1.69% and the outcome (HACAT [2]) was “inactive”.

`COC(=O)CCc1ccc(OCC(O)CNC(C)C)cc1` (stereo unspecified) was tested, and the max response (CRL-7250) was -4.17% and 4.01%, the max response (HEK293) was 1.57% and 1.48% and the max response (HaCat [1]) was -0.177%. For the same molecule, the outcome (HaCat [1]) was “inactive”, the max response (KB-3-1) was 4.51% and -9.53% and the max response (NIH3T3) was 1.54% and 3.52%. The outcome (HACAT [2]) was “inactive”.

`C[n+]1c2cc(N)ccc2cc2ccc(N)cc21` (tested in a mixture with another compound) was tested, and the Potency (CRL-7250) was 6.68 µM (active) and the Potency (HEK293) was 3.35 µM (active).

For `COC(=O)C1=C(C)NC(C)=C(C(=O)O[C@@H]2CCCN(Cc3ccccc3)C2)[C@@H]1c1cccc([N+](=O)[O-])c1`, the Potency (CRL-7250) was 15 µM (active), the Potency (HEK293) was 11.9 µM (active) and 8.2 µM (active) and the max response (HaCat [1]) was -9.72%. For the same molecule, the max response (KB-3-1) was 7.74% and the max response (NIH3T3) was -11.8% and -29.4%.

In the case of `CN=C(NC#N)Nc1ccc(C2=NNC(=O)CC2C)cc1` (stereo unspecified), the Potency (PC26) is reported as “inactive”, the Potency (W2) is reported as “inactive” and the max response (CRL-7250) is reported as -12.9%. The outcome (HEK293) was “inactive”, the outcome (HaCat [1]) was “inactive” and the max response (KB-3-1) was 6.06%. For the same molecule, the max response (NIH3T3) was -5.93%, the outcome (HACAT [2]) was “inactive” and the outcome (HEK293T) was “inactive”.

In the case of `C[C@H](CCC(=O)O)[C@H]1CC[C@H]2[C@@H]3C(=O)C[C@@H]4CC(=O)CC[C@]4(C)[C@H]3CC(=O)[C@]12C`, the max response (CRL-7250) is reported as -5.31%, the outcome (HEK293) is reported as “inactive” and the outcome (HaCat [1]) is reported as “inactive”. For the same molecule, the max response (KB-3-1) was -9.72%, the max response (NIH3T3) was -5.45% and the outcome (HACAT [2]) was “inactive”. The outcome (HEK293T) was “inactive”.

`Cc1ncc(CSSCc2cnc(C)c(O)c2CO)c(CO)c1O` was tested, and the Potency (JCK) was “inactive”, the Potency (N140) was “inactive” and the Potency (P93_24) was “inactive”. For the same molecule, the Potency (P94_40) was “inactive”, the Potency (PAD) was “inactive” and the Potency (PC15) was “inactive”. For the same molecule, the Potency (PC26) was “inactive”, the Potency (PC49) was “inactive” and the Potency (SC27B) was “inactive”. For the same molecule, the Potency (TAB109) was “inactive”, the Potency (TAB113) was “inactive” and the Potency (TAB165) was “inactive”. The Potency (W2) was “inactive”, the max response (CRL-7250) was -3.39% and the outcome (HEK293) was “inactive”. For the same molecule, the outcome (HaCat [1]) was “inactive”, the max response (KB-3-1) was -0.0269% and the max response (NIH3T3) was 4.82%. The outcome (HACAT [2]) was “inactive” and the outcome (HEK293T) was “inactive”.

In the case of `CCOC(=O)COc1ccc2c(C)c(CCN(CC)CC)c(=O)oc2c1Cl`, the Potency (JCK) is reported as “inactive”, the Potency (N140) is reported as “inactive” and the Potency (P93_24) is reported as “inactive”. For the same molecule, the Potency (P94_40) was “inactive”, the Potency (PAD) was “inactive” and the Potency (PC15) was “inactive”. The Potency (PC26) was “inactive”, the Potency (PC49) was “inactive” and the Potency (SC27B) was “inactive”. The Potency (TAB109) was “inactive”, the Potency (TAB113) was “inactive” and the Potency (W2) was “inactive”. For the same molecule, the Potency (CRL-7250) was 29.9 µM (active), the outcome (HEK293) was “inactive” and the max response (HaCat [1]) was -12.1%. The max response (NIH3T3) was 1.29% and the outcome (HEK293T) was “inactive”.

In the case of `CCCCCCC[N+](CC)(CC)CCCCc1ccc(Cl)cc1`, the Potency (JCK) is reported as 3.16 µM (active), the Potency (N140) is reported as 2.51 µM (active) and the Potency (P93_24) is reported as 2.24 µM (active). The Potency (P94_40) was 2 µM (active), the Potency (PAD) was 3.98 µM (active) and the Potency (PC15) was 1.58 µM (active). The Potency (PC26) was 2.03 µM (active), the Potency (PC49) was 3.16 µM (active) and the Potency (SC27B) was 2.82 µM (active). The Potency (TAB109) was 2 µM (active), the Potency (TAB113) was 2.24 µM (active) and the Potency (TAB165) was 2 µM (active). The Potency (W2) was 1.61 µM (active), the Potency (CRL-7250) was 7.5 µM (active) and the Potency (HEK293) was 6.68 µM (active). The max response (KB-3-1) was -16.1%.

`CC(C)(C(=O)c1cccnc1)c1cccnc1` was tested, and the Potency (JCK) was 10 µM (active), the Potency (N140) was “inactive” and the Potency (P93_24) was “inactive”. The Potency (P94_40) was “inactive”, the Potency (PAD) was “inactive” and the Potency (PC15) was “inactive”. For the same molecule, the Potency (PC26) was “inactive”, the Potency (SC27B) was “inactive” and the Potency (TAB109) was “inactive”. The Potency (TAB113) was “inactive”, the Potency (TAB165) was “inactive” and the Potency (W2) was “inactive”. For the same molecule, the max response (CRL-7250) was -2.01%, the outcome (HEK293) was “inactive” and the max response (HaCat [1]) was 3.03%. The max response (KB-3-1) was 11%, the outcome (NIH3T3) was “inactive” and the outcome (HEK293T) was “inactive”.

`CC(=O)O[C@]1(C(C)=O)CC[C@H]2[C@@H]3C[C@H](C)C4=CC(=O)CC[C@]4(C)[C@H]3CC[C@@]21C` was tested, and the outcome (CRL-7250) was “inactive”, the Potency (HEK293) was 15 µM (active) and the max response (HaCat [1]) was -32.7% and 2.19%. For the same molecule, the max response (NIH3T3) was -18.3% and the outcome (NIH3T3) was “inactive”.

`CN(C)CC/C=C1/c2ccccc2COc2ccc(CC(=O)O)cc21` showed a max response (CRL-7250) of 2.78%, a max response (HEK293) of 1.17% and a max response (HaCat [1]) of -4.81%. The max response (NIH3T3) was -1.64%.

Reference: PubChem BioAssay (NCATS)
